From PubChem BioAssay
Sampled rows, rich in hits. Any-hit rate of the full collection: about 1.2%.
Avidin bead fluor = avidin bead compound fluorescence profile; fluorescence (KMESF) at 10 µM; 220,000 compounds, 0.38% hits; Avidin beads, compound fluorescence 488/530 nm, flow cytometry; active compounds read high; in the data active means fluorescence above about 47
RGS7-Gao = human RGS7-Galphao interaction regulation. P09471. Multiplexed bead flow cytometry, RGS7-Galphao binding; actives lie on both sides. binding response (% of control), % at 10 µM. 220,000 compounds, 0.35% hits. AID 1439; in the data active means binding response below about 49% or above about 150%; inconclusive means no clear call, values can overlap the other calls; inactive means in between;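 further: fluorescent Galphao held in activated GDP-AlF4 state binding bead-coupled RGS7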
RGS8-Gao reg = human RGS8-Galphao interaction regulation; P09471; multiplexed bead flow cytometry, RGS8-Galphao binding; actives lie on both sides; response (percent of control binding), % at 10 µM; 220,000 compounds, 0.34% hits; AID 1423; in the data active means response below about 60% or above about 140%; inactive means in between;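 further: Galphao activated as the GDP aluminium fluoride complex binding bead-coupled RGS8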
GSH bead fluor = GSH bead compound fluorescence profile | GSH beads flow cytometry, compound fluorescence 488/530 nm; active compounds read high | fluorescence (KMESF) at 10 µM | 190,000 compounds, 0.25% hits; in the data active means fluorescence above about 89;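 further: glutathione beads carrying GST-tagged Bcl family fusion proteins plus one bare bead set; values are compound well signal with DMSO vehicle wells as background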
RGS4-Gao reg = modulates binding of RGS4 to human Galphao; Multiplexed bead flow cytometry; actives lie on both sides; binding response (% of control), % at 10 µM; 220,000 compounds, 0.33% hits; AID 1415; in the data active means binding response below about 49% or above about 150%; inactive means in between;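 further: fluorescent Galphao activated with aluminum fluoride binding bead-coupled RGS4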
RGS16-Gao HTS = modulates binding between human RGS16 and Galphao; O15492+P09471; bead-based flow cytometry RGS16-Galphao binding, fluorescence; actives lie on both sides; binding response (% of control), % at 10 µM; 220,000 compounds, 0.38% hits; AID 1441;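 further: Galphao activated by GDP with aluminum fluoride before binding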
RGS-Gao = RGS4-Galphao interaction regulator (human); 1,600 compounds, 99% hits; shares compounds with RGS16-Gao HTS; AID 1504; multiplexed bead flow cytometry, RGS–Galpha-o binding; RGS4–Galpha-o binding response, % at 10 µM;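 further: fluorescently labeled Galpha-o bound to GDP with aluminium fluoride binding biotinylated RGS beads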
Biotin-avidin = biotin-avidin bead binding disruption counter-screen; shares compounds with RGS16-Gao HTS; streptavidin beads, fluorescein-biotin binding, flow cytometry; inhibition, % at 10 µM; 1,700 tested, under 10 active; AID 1783;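 active means inhibition above 50%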;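 further: median green fluorescence of gated singlet beads compared with DMSO control wells; 0% = DMSO wells and 100% = complete loss of bead fluorescence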
RGS8-Gao confirm = confirmation of regulators of human RGS8-Galphao interaction. bead-based flow cytometry RGS8-Galphao binding, fluorescence; actives lie on both sides. 1,700 compounds, 3% hits. binding response (% of control), % at 10 µM. AID 1836. shares compounds with RGS16-Gao HTS; in the data active means binding response below about 72% or above about 130%; inactive means in between;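 further: Galphao activated as GDP AlF4 complex before binding bead RGS8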
RGS7-Gao single = RGS7-Galphao interaction regulation, single point confirmation; shares compounds with RGS16-Gao HTS; bead-based flow cytometry RGS7-Galphao binding; actives lie on both sides; response (percent of control binding), % at 10 µM; 1,700 compounds, 7.8% hits; AID 1837; in the data active means response below about 75% or above about 130%; inactive means in between;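 further: fluorescent Galphao activated with GDP and aluminum fluoride binding bead-coupled RGS7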
RGS16-Gao conf = RGS16-Galphao interaction regulation, single point confirmation. AID 1838. shares compounds with RGS16-Gao HTS. response (% of control binding), % at 10 µM. 1,700 compounds, 4% hits. bead-based flow cytometry, RGS16-Galphao binding; actives lie on both sides; in the data active means response below about 74% or above about 130%; inactive means in between;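 further: Galphao activated as the GDP aluminium fluoride complex binding bead-coupled RGS16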
RGS4-Gao confirm = confirmation of regulators of human RGS4-Galphao interaction | shares compounds with RGS16-Gao HTS | RGS4-Galphao binding, multiplexed bead flow cytometry; actives lie on both sides | binding response (% of control), % at 10 µM | 1,700 compounds, 4% hits | AID 1840; in the data active means binding response below about 74% or above about 130%; inactive means in between
RGS19-Gao single = RGS19-Galphao interaction regulation, single point confirmation; shares compounds with RGS16-Gao HTS; bead-based flow cytometry RGS19-Galphao binding; actives lie on both sides; response (percent of control binding), % at 10 µM; 1,700 compounds, 5% hits; AID 1841; in the data active means response below about 50% or above about 160%; inactive means in between;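 further: 100% = no compound control and 0% = blank background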
Target sequence (P09471 whole entry, looked up): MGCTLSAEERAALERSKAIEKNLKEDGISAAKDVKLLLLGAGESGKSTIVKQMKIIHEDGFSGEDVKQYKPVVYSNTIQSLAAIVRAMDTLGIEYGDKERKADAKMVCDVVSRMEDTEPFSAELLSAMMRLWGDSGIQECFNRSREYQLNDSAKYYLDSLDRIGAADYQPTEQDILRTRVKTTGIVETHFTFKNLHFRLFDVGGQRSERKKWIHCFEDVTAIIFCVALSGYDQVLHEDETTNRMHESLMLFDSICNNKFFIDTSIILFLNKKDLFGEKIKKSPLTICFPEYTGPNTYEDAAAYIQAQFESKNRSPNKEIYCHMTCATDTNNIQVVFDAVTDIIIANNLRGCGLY
Target sequence (P49795 whole entry, looked up): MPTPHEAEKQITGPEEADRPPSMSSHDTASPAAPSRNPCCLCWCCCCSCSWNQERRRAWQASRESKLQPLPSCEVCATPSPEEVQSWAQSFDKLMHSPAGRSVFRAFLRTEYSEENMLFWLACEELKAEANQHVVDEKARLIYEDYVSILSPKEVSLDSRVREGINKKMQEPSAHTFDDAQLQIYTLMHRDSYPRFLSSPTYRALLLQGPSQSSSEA
Active calls of the source: *; i = inactive; ? = inconclusive; · = no result given; [ ] = another dose, or the depositor's remark. Unless noted, how the calls were made is not given here.

SMILES	Avidin bead fluor	RGS7-Gao	RGS8-Gao reg	GSH bead fluor	RGS4-Gao reg	RGS16-Gao HTS	Biotin-avidin	RGS8-Gao confirm	RGS7-Gao single	RGS16-Gao conf	RGS4-Gao confirm	RGS19-Gao single	others
O=C(CCSCc1cccc(Cl)c1)NC1CCCC1	14	100.0	101.3	12	102.9	105.7	·	·	·	·	·	·
CC(C)N(NC(=O)c1cccc2ccccc12)C(C)C	23	147.1	150.8*[activator]	11	143.7	175.0*[activator]	0.6	101.8	103.2	98.3	100.2	103.2	RGS-Gao=143.7*
COc1ccc(NC(=O)CCSCCc2ccccn2)cc1OC	9	101.3	100.2	8	102.1	105.1	·	·	·	·	·	·
CCCc1n(CC)c2ccccc2[n+]1CC(O)COC1CCCCC1 (stereo unspecified)	10	91.0	96.0	18	98.1	95.3	·	·	·	·	·	·
Cc1cnc(-c2nnc(N(C)C(=O)C3CCCO3)s2)cn1 (stereo unspecified)	3	56.7	68.6	11	56.2	-46.5*	1.9	98.0	96.2	94.8	97.0	100.9	RGS-Gao=56.2*
Cc1ccc(-n2sc3ccccc3c2=O)cc1S(=O)(=O)N1CCCCC1	7	97.0	43.1*	6	74.8	-11.6	·	·	·	·	·	·	RGS-Gao=74.8*
C#Cc1ccc([C@@H]2C=C(C(=O)Nc3ccccc3)O[C@H](OCC)[C@H]2CCCO)cc1	0	11.5*	17.5*	18	21.9*	10.9*	1.0	105.0	101.2	105.3	99.9	100.3
O=S(=O)(NC1=NCCCCC1)c1ccccc1Cl	5	?	98.8	·	99.8	96.4	·	·	·	·	·	·
O=S(=O)(NCc1ccccc1)c1ccc2c(c1)OCCO2	·	·	·	17	·	·	0.9	100.9	103.5	100.4	101.8	108.9
CC(Sc1cccc[n+]1[O-])C(=O)Nc1ccc(Oc2ccccc2)cc1 (stereo unspecified)	10	98.7	97.4	9	99.9	97.7	·	·	·	·	·	·
COCc1cc(/C=N\NC(=O)Cc2ccc(OC)cc2)ccc1OC	1	98.2	69.6	10	92.4	21.3*	-0.7	103.0	102.7	99.7	99.9	109.1	RGS-Gao=92.4*
CCN(CC)S(=O)(=O)c1cccc(NC2=NCC(C)S2)c1 (stereo unspecified)	10	?	97.5	13	100.1	98.0	·	·	·	·	·	·
Nc1ccc(N2CCN(C(=O)c3cccs3)CC2)cc1	3	85.1	91.7	46	83.4	84.6	·	·	·	·	·	·
CC12CCC(C(=O)Nc3cccc(Cl)c3)(C(Br)C1=O)C2(C)C (stereo unspecified)	16	109.1	105.3	9	107.4	115.4	·	·	·	·	·	·
CC1CCN(C(=O)COC(=O)[C@H](C)NS(=O)(=O)/C=C/c2ccccc2)CC1	10	104.5	100.2	11	98.7	100.3	·	·	·	·	·	·
O=C(NCc1ccccn1)c1ccco1	22	100.5	102.1	8	99.6	104.1	·	·	·	·	·	·
CCCN1C(=O)c2cccc3c(N4CCCCC4)ccc(c23)C1=O	12	89.6	74.9	4	91.5	18.2*	1.4	99.7	103.4	99.5	102.7	98.6	RGS-Gao=91.5*
